A short description of test [1]: qHTS assay to identify small molecule agonists of the hypoxia (HIF-1) signaling pathway - cell viability counter screen (AID 1224844; calls by dose curve; also: nearly all actives have a fitted effect of over 50% in size; also: potency is read from the fitted curve at half-maximal effect). In outline:
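HRE-bla ME-180 cells in medium with 0.5% dialyzed FBS were preincubated 5 hrs at 37C, exposed to compounds for 17 hrs, then viability was read as CellTiter-Glo luminescence after 30 min at room temperature, in the reporter wells.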

The nature of test [2]: qHTS assay to identify small molecule agonists of H2AX (AID 1224845; active = well fitted activation curve with a large enough effect in the signal ratio in the repeat runs, not every such curve was filed as active; the % refers to the signal ratio). In outline: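 Wild-type CHO-K1 cells plated overnight, then exposed 3 hr at 37C to compounds at 15 concentrations (0.76% DMSO). Lysed, then HTRF anti-pH2AX(S139)-cryptate/anti-H2AX-d2 detection after 24 hr at room temperature; emissions 665 and 620 nm.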
The nature of test [3]: qHTS assay to identify small molecule agonists of H2AX - cell viability counter screen (AID 1224847; calls by dose curve; also: nearly all actives have a fitted effect of over 30% in size; also: potency is read from the fitted curve at half-maximal effect). In outline:
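After overnight plating of 1000 CHO-K1 cells per well, a 15-concentration compound series was applied for 3 hr at 37C. Luminescence from CellTiter-Glo, read following 30 min at room temperature, reflected cell viability.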
(In general: Quantitative high-throughput screening tests each substance at several concentrations.)

A short description of test [4]: qHTS assay to identify small molecule antagonists of the estrogen related receptor (ERR) signaling pathway from Tox21 library (AID 1224848). Also: nearly all actives have a fitted effect of over 50% in size. Also: potency is read from the fitted curve at half-maximal effect. In outline:
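Screening used an ERR reporter line supplied by NTP, exposed for 18 h at 37 C to library compounds delivered in DMSO. Signal was luciferase luminescence developed with ONE-Glo at room temperature for 30 min.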

The nature of test [5]: qHTS assay to identify small molecule agonists of the estrogen related receptor (ERR) signaling pathway from Tox21 library (AID 1224849; calls by dose curve; also: nearly all actives have a fitted effect of over 15% in size). The note with it: ERR reporter cell line, ONE-Glo luciferase, 18 h; at 92.4 µM (top of the series) unless noted. In outline:
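ERR reporter cell line (NTP) seeded, rested 6 h at 37 C/5% CO2, then pinned with Tox21 compounds in DMSO. After 18 h at 37 C, ONE-Glo luciferase luminescence was read following 30 min at room temperature.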

The nature of test [6]: qHTS RealTime-Glo MT Cell Viability Assay in HepG2 cells - 24 hour (AID 1224867). Also: nearly all actives have a fitted effect of over 50% in size. Also: potency is read from the fitted curve at half-maximal effect. In outline: (§1)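 HepG2 suspension premixed with RealTime-Glo reagents is plated at 600 cells per well and left 5 h at 37 C/5% CO2. Compounds in DMSO then go in, and bioluminescence reflecting viable cell number is recorded over 40 h.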
The nature of test [7]: qHTS RealTime-Glo MT Cell Viability Assay in HEK293 cells - 32 hour (AID 1224868). Also: nearly all actives have a fitted effect of over 50% in size. Also: potency is read from the fitted curve at half-maximal effect. In outline:
(§2)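 Reads taken at 0, 8, 16, 24, 32 and 40 h from the same wells. HEK293 cells (600/well) carried RealTime-Glo reagents from seeding, with compound added after a 5 h settle at 37 C.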

Test [8] is described as follows: A CellTox Green Cytotoxicity Assay to monitor cytotoxicity in HEK293 cells - 0 hour (AID 1224869). Also: nearly all actives have a fitted effect of over 50% in size. In outline: (§3)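 HEK293 cells premixed with CellTox Green dye were seeded at 600 cells/well and left 5 h at 37 C/5% CO2 before pin transfer of 23 nL compound in DMSO. Fluorescence from dye bound to dead-cell DNA was read during 40 h treatment.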
Test [9] is described as follows: qHTS RealTime-Glo MT Cell Viability Assay in HepG2 cells - 40 hour (AID 1224870). Also: nearly all actives have a fitted effect of over 50% in size. Also: potency is read from the fitted curve at half-maximal effect. In outline:
(§4)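 HepG2 cells mixed with RealTime-Glo MT reagents (NanoLuc plus cell-permeant prosubstrate) were seeded at 600 cells/well, incubated 5 h at 37 C/5% CO2, then pinned with compounds in DMSO; nonlytic luminescence tracked viability during 40 h treatment.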

The nature of test [10]: A CellTox Green Cytotoxicity Assay to monitor cytotoxicity in HEK293 cells - 40 hour (AID 1224871). Also: nearly all actives have a fitted effect of over 45% in size. Also: potency is read from the fitted curve at half-maximal effect. In outline: as §3
Test [11] is described as follows: qHTS RealTime-Glo MT Cell Viability Assay in HEK293 cells - 16 hour (AID 1224872). Also: nearly all actives have a fitted effect of over 50% in size. Also: potency is read from the fitted curve at half-maximal effect. In outline: as §2
The nature of test [12]: qHTS RealTime-Glo MT Cell Viability Assay in HepG2 cells - 8 hour (AID 1224873). Also: nearly all actives have a fitted effect of over 55% in size. Also: potency is read from the fitted curve at half-maximal effect. In outline:
as §4

The nature of test [13]: qHTS RealTime-Glo MT Cell Viability Assay in HEK293 cells - 40 hour (AID 1224874). Also: nearly all actives have a fitted effect of over 50% in size. Also: potency is read from the fitted curve at half-maximal effect. The note with it: RealTime-Glo luminescence; max response: active compounds read low. In outline:
(§5)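 HEK293 cells mixed with RealTime-Glo reagents (NanoLuc plus cell-permeant prosubstrate) at 600 cells/well, preincubated 5 h at 37 C/5% CO2, then given 23 nL compound in DMSO. Nonlytic luminescence from viable cells was read at 0, 8, 16, 24, 32 and 40 h.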

Test [14] in a line: A CellTox Green Cytotoxicity Assay to monitor cytotoxicity in HEK293 cells - 24 hour (AID 1224875). Also: nearly all actives have a fitted effect of over 45% in size. Also: potency is read from the fitted curve at half-maximal effect. In outline: as §3
Test [15] is described as follows: A CellTox Green Cytotoxicity Assay to monitor cytotoxicity in HepG2 cells - 16 hour (AID 1224876). Also: nearly all actives have a fitted effect of over 45% in size. In outline:
(§6)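 HepG2 cells were seeded together with the CellTox Green dye at 600 cells/well, left 5 h at 37 C/5% CO2, then given compounds in DMSO. Fluorescence from dye bound to dead-cell DNA was read repeatedly over 40 h of treatment at 37 C.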

Test [16] can be described thus: A CellTox Green Cytotoxicity Assay to monitor cytotoxicity in HepG2 cells - 24 hour (AID 1224878). Also: nearly all actives have a fitted effect of over 45% in size. Also: potency is read from the fitted curve at half-maximal effect. In outline: as §6
Test [17] can be described thus: A CellTox Green Cytotoxicity Assay to monitor cytotoxicity in HepG2 cells - 40 hour (AID 1224879). Also: nearly all actives have a fitted effect of over 40% in size. Also: potency is read from the fitted curve at half-maximal effect. In outline: as §6
Test [18] can be described thus: qHTS RealTime-Glo MT Cell Viability Assay in HEK293 cells - 0 hour (AID 1224880). In outline:
as §5

Test [19] in a line: qHTS RealTime-Glo MT Cell Viability Assay in HepG2 cells - 32 hour (AID 1224877). Also: nearly all actives have a fitted effect of over 55% in size. In outline: as §1
Test [20] in a line: qHTS assay to identify small molecule agonists of the hypoxia (HIF-1) signaling pathway (AID 1224846; active = well fitted activation curve with a large enough effect in the signal ratio in the repeat runs, not every such curve was filed as active; the % refers to the signal ratio). In outline: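 HRE-bla ME-180 cells (beta-lactamase reporter under hypoxia response element) were plated at 2,000 cells/well in medium with 0.5% dialyzed FBS, rested 5 hrs, then given compounds in DMSO for 17 hrs at 37C, 5% CO2. Reporter induction was read with CCF4-AM FRET substrate.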

Values without a mark were called inactive. Inconclusive results are not listed. The source made the active and inactive calls. Unless noted, calls follow the shape of the dose curve; as a rule, active = well fitted curve in the direction sought with a large enough effect in the repeat runs; inconclusive = weak or mixed curves; inactive = no such curve, though single readings can be large; an effect the other way counts as inactive or inconclusive.
% is scaled to controls: 0 for no effect and ±100 for the full control effect.

As for `CCC(C)COC(C)=O` (centres undefined), the Potency entry in [1], in test [2], in test [3], in [4], in test [6] and in test [7] was “inactive” throughout. Besides, the Potency entry in test [8], in test [9], in [10], in [11], in test [12] and in test [14] was “inactive” in each case. Besides, the Potency result in test [15], in test [16], in [17] and in [18] was “inactive” in each case. Besides, the activity change, positive = activation in [5] was 1.45%. For the same compound, the max response in test [13] was 12%.

Turning to `O=c1[nH]ncc2ccccc12`, the Potency entry in [1], in test [2], in test [3], in [6], in test [7] and in [8] was “inactive” in each case. The Potency result in [9], in test [10], in [11], in test [12], in [14] and in test [15] was “inactive” in each case. Also, the Potency entry in [19], in [16], in [17] and in test [18] was “inactive” throughout. In [13], the max response was 6.19%.

With `CCCCCCCCCCCCCCN(CCO)CCO`, the Potency was 49 µM (active) in [1]; 89.8 µM (active) in [3]; 61.1 µM (active) in test [4]; 21.9 µM (active) in test [6]; 21.9 µM (active) in test [7]; 17.4 µM (active) in test [9]. The Potency was 38.9 µM (active) in [10]; 49 µM (active) in [11]; 54.9 µM (active) in [12]; 19.5 µM (active) in test [13]; 43.6 µM (active) in [14]; 24.5 µM (active) in test [16]. Moreover, the Potency in [17] is 13.8 µM (active). For the same compound, the Potency entry in test [2] and in test [8] was “inactive” in each case. For the same compound, the activity change, positive = activation in [5] was -78.9%.

`O=C(O)c1cccc(-c2noc(-c3ccccc3F)n2)c1`: the Potency entry in test [1], in test [2], in test [6], in [7], in [8] and in test [9] was “inactive” in each case. Moreover, the Potency entry in [10], in [11], in test [12], in [14], in test [15] and in test [19] was “inactive” each time. Also, the Potency entry in test [16], in test [17] and in test [18] was “inactive” in each case. Further, the call in test [20] was inactive. The max response in [13] is 2.77%.

As for `O=C(OC(=O)c1ccccc1)c1ccccc1`, the Potency result in [1], in test [2], in test [3], in test [7], in [8] and in [9] was “inactive” throughout. The Potency result in test [10], in test [11], in test [12], in test [14], in test [15] and in [19] was “inactive” in each case. Besides, the Potency result in [16], in test [17] and in [18] was “inactive” each time. Also, the outcome in test [20] was inactive. Besides, in [13], the max response was 6.21%.

For the compound `O=C(O)CCc1nc(-c2ccccc2)c(-c2ccccc2)o1`, the Potency entry in test [1], in [2], in test [3], in [4], in test [7] and in [8] was “inactive” each time. Besides, the Potency result in [9], in [10], in test [11], in [12], in test [14] and in test [15] was “inactive” each time. Also, the Potency entry in test [19], in [16], in test [17] and in [18] was “inactive” in each case. In test [5], the activity change, positive = activation is -3.38% [at 42.5 µM]. In test [13], the max response was 0.935%.

Regarding `COC(=O)CCS`, the Potency result in test [1], in test [2], in [3], in test [6], in test [7] and in test [8] was “inactive” throughout. Besides, the Potency entry in test [10], in test [11], in [12], in [14], in test [15] and in test [16] was “inactive” in each case. Besides, the Potency result in test [17] and in [18] was “inactive” each time. Besides, in test [20], the compound was called inactive. Also, the max response in test [13] was 21.6%.
